About 16,000 (7.3%) of roughly 220,000 compounds were called active. Another 25% or so got no clear call; they are omitted. The sample holds actives, similar compounds and a random draw of the others, so the mix is not that of the screen. Unmarked numbers belong to inactive results. Calls follow the shape of the dose curve; as a rule, active = well fitted inhibition curve with a large enough effect (not every such curve was filed as active); inconclusive = small, poorly fitted or top-dose-only effect, or another doubt; inactive = no such curve, though single readings can be large or run the other way.
molecular target: Aldehyde dehydrogenase 1A1 (Homo sapiens) (UniProt P00352); experiment: qHTS Assay for Inhibitors of Aldehyde Dehydrogenase 1 (ALDH1A1); settings: Purified ALDH1A1, NADH fluorescence, propionaldehyde substrate; series mostly up to 75.3 µM; activity, negative = inhibition: at the top concentration;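 as to activity, negative = inhibition: plate controls were no enzyme wells and a reference inhibitor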
Sequence (P00352 whole entry, looked up): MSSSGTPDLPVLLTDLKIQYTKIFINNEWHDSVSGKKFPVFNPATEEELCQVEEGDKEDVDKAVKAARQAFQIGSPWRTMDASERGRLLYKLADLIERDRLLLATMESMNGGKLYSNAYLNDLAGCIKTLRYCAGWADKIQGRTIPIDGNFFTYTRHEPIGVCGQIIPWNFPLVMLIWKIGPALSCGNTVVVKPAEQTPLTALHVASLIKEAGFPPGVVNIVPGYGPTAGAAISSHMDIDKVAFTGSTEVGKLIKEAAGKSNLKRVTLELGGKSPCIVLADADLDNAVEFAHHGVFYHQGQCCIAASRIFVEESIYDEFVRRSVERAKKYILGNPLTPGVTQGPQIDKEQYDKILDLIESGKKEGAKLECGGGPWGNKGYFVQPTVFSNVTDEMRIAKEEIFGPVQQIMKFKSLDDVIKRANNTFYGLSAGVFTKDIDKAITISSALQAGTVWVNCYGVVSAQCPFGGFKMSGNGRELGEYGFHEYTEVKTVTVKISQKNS
Potency is read from the fitted curve at half-maximal effect.

SMILES | activity, negative = inhibition | Potency
COc1ccc(C)cc1NC(=O)CSc1nnc(CC(=O)Nc2ccccc2F)n1C | -8.98% | –
C/C(CC1CC(C)(C)OC1=O)=N/Nc1nc(-c2ccccc2)cs1 (stereo unspecified) | – | 7.94 µM (active)
CC(C)C(C)(C#N)NC(=O)CSc1nc2scc(-c3ccccc3)c2c(=O)[nH]1 (stereo unspecified) | – | 11.2 µM (active)
CC(C)NC(=O)c1ccc(Cl)cc1Cl | -1.33% | –
COc1cc(C(=O)N(Cc2ccc(N(C)C)cc2)C2CCS(=O)(=O)C2)cc(OC)c1OC (stereo unspecified) | -4.2% | –
COc1ccc(CNC(=O)CCCn2nc(C)c([N+](=O)[O-])c2C)cc1 | – | 12.6 µM (active)
Cc1ccc(C(=O)O)cc1N1C(=O)CCCC1=O | 14% | –
O=C(CSc1n[nH]c(-c2cccnc2)n1)Nc1ccnc2ccccc12 | -11.2% | –
CNc1nc(Nc2ccc(C)c(Cl)c2)nc(N)c1[N+](=O)[O-] | 3.68% | –
O=C(CC1CCCCC1)NCc1ccc(F)cc1 | 6.96% | –
O=C(NC1CCCCC1)C1CCCN(S(=O)(=O)c2ccc(Br)s2)C1 (stereo unspecified) | 2.8% | –
CC(CO)NCC12CC3CC(CC(C3)C1)C2 (stereo unspecified) | 1.89% | –
Cn1nnnc1-c1cc(Cl)cc(Cl)c1 | 8.19% | –
Cc1ccc(-n2[nH]c(C)c(/C=N/N3C(=O)c4cccc5cccc(c45)C3=O)c2=O)cc1 | 4.67% | –
O=C(c1cccc(F)c1)N1CCN(c2ccc([N+](=O)[O-])c3cccnc23)CC1 | -6.77% | –
COC(=O)c1cc(=O)n(-c2c(Cl)cc(C(F)(F)F)cc2Cl)[nH]1 | -14.8% | –
O=[N+]([O-])c1ccccc1OCCCCN1CCCCC1 | 5.91% | –
O=C(Nc1ccc(N2CCOCC2)cc1)c1ccc2c(c1)OCO2 | – | inactive
CC(=O)n1cc([C@@H]2C=C(C(=O)N3CCN(Cc4ccc5c(c4)OCO5)CC3)O[C@H](OCc3ccc(CO)cc3)C2)c2ccccc21 | – | 25.1 µM (active)

SMILES | activity, negative = inhibition | Potency
O=C(C1=C[C@H](c2coc3ccccc3c2=O)C[C@H](OCc2ccc(CO)cc2)O1)N1CCOCC1 | -3.13% | –
O=C(NC1CCC(O)CC1)c1ccc(S(=O)(=O)NCc2ccco2)cc1 (stereo unspecified) | 10% | –
CC1CCN(C(=S)NC2CC3CCC2C3)CC1 (stereo unspecified) | 0.0397% | –
Cn1nccc1NC(=O)CC(CC(=O)O)c1ccccc1 (stereo unspecified) | 5.23% | –
O=C(c1ccc2ccccc2n1)N1CCN(c2ccccc2Cl)CC1 | -2.64% | –
Cc1nc(S(=O)(=O)c2ccc(Br)cc2)nc2c1CCC2 | -3.44% | –
Cn1cccc1/C=C1\SC(=O)N(CC(=O)Nc2ccc(F)cc2)C1=O | 6.89% | –
O=C(/C=C/c1ccc(Cl)cc1Cl)c1cccnc1 | – | 10 µM (active)
COc1ccc(CCNC(=O)c2cc(-c3ccc4c(c3)OCO4)on2)cc1OC | 8.9% | –
C[C@@]12CCC(=O)C=C1CC[C@H]1C2[C@@H](O)C[C@]2(C)[C@@H]1CC[C@@]2(O)C(=O)COC(=O)C1CCCC1 (stereo partly specified) | -0.294% [at 13.5 µM] | –
CC(C)n1c(=S)[nH]c2cc(C(F)(F)F)ccc21 | – | 31.6 µM (active)
COc1ccccc1NC(=O)/C=C/C(=O)O | 2.77% | –
Cc1ccc(-c2c[n+](=O)c3c(n2[O-])CCC3)cc1 | 7.22% | –
CCCCN(C)CCNC(=O)CSCc1ccc(C)cc1 | -9.11% | –
Cc1c(C(=O)Nc2cccc(Cl)c2)cn2c(nc3ccccc32)c1C#N | -8.77% | –
CSCCC(NS(=O)(=O)/C=C/c1ccccc1)C(=O)N1CCC(C)CC1 (stereo unspecified) | – | 14.1 µM (active)
CN1C(=O)CC(N2CCN(c3ccccn3)CC2)C1=O (stereo unspecified) | -14.7% | –
Cc1ccc(-c2noc(CSc3nnc(-c4ccccc4)n3C)n2)cc1 | -1.16% | –
CCO[C@H]1OC(C(=O)N2CCCCCCC2)=C[C@@H](c2ccc(C(F)(F)F)cc2)[C@@H]1CCCO | 2.63% | –

SMILES | activity, negative = inhibition | Potency
CNc1ccc(SC#N)cc1 | – | 8.91 µM (active)
C=CCn1c(CC(=O)Nc2cccc(OC)c2)nnc1SCC(=O)NC1CCCCC1 | -4.3% | –
S=c1[nH]ccn1-c1ccc(Cl)cc1 | -9.08% | –
Cc1cccc(NC(=O)c2nnn(-c3cccc(C(F)(F)F)c3)c2N)c1 | 1.01% | –
Cc1ccc(-c2csc(NC(=O)Cn3[nH]c(=O)c4ccccc4c3=O)n2)cc1 | 3.41% | –
COc1ccc(NC2=CC(=S)NC(C)(C)C2)cc1 | 1.47% | –
CC(=O)c1c(C)[nH]c(C(=O)OCC(=O)NCCC(C)C)c1C | -2.21% | –
O=C(Cn1c(N2CCN(C/C=C/c3ccccc3)CC2)nc2ccccc21)c1ccccc1 | 3.06% | –
CCOc1ccc(C(=O)N(Cc2ccc(N(C)C)cc2)C2CCS(=O)(=O)C2)cc1 (stereo unspecified) | – | 12.6 µM (active)
COc1ccc(C(=O)NNC(=O)c2cc(C)[nH]n2)cc1 | 12.4% | –
Cc1ccc(-n2c(C)cc(C(=O)CN3C(=O)C(=O)N(C4CCCC4)C3=O)c2C)cc1 | 1.53% | –
C=CCn1c(-c2ccccc2OCC)n[nH]c1=S | -15% | –
Cc1n[nH]c(=S)n1/N=C/c1ccc(Br)o1 | 5.13% | –
CC(C)C(C)(C#N)NC(=O)CSc1nncn1-c1ccccc1 (stereo unspecified) | 2.04% | –
O=[N+]([O-])c1ccc2c(c1)C(N1CCOCC1)/C(=C/C1(O)CCCCC1)O2 (stereo unspecified) | – | 10 µM (active)
O=C(NCc1nnc(SCC(=O)N2CCC(Cc3ccccc3)CC2)o1)c1ccco1 | – | 14.1 µM (active)
Cc1ccc(N2C(=O)C(NC(=O)c3c(F)cccc3F)(C(F)(F)F)C3=C2CC(C)(C)CC3=O)cc1 (stereo unspecified) | -7.84% | –
OCCC#Cc1ccc(CN2CCN(Cc3ccsc3)C(CCO)C2)cc1 (stereo unspecified) | 3.08% | –
